Data taken from PubChem BioAssay AID1159580 (chemical genetic matrix, 2015).
Several values for one entry are separate records, joined by “and”; a condition that tells them apart may be missing. Equal entries are not always repeated. The campaign covered roughly 5,500 compounds. About 2,000 (36%) were called active. Another 18% or so got no clear call; they are omitted. No stated cut-off is given here; in the data, active means normalized growth mostly below about 0.91 (no sharp cut-off); inconclusive means no clear call, values can overlap the other calls; inactive means mostly above about 0.92. This is one part of the list.

Assay: chemical genetic growth profiling, strain panel (AID 1159580);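 further: tested at 20 µM; growth read once vehicle control cultures reached saturation at 30 °C; 1 = growth at the plate median or of vehicle wells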
Settings: S. cerevisiae deletion strains, growth OD

Measured: normalized growth

Oc1cc(O)c2c(c1)O[C@H](c1ccc(O)c(O)c1)[C@@H](O)C2
inactive: locus YAL021C, strain ccr4, stronger effect = lower value 1.03 | locus YAL026C, strain drs2, stronger effect = lower value 1.01 | locus YAL030W, strain snc1, stronger effect = lower value 1.01 | locus YBL061C, strain skt5, stronger effect = lower value 1.01 | locus YBR009C, strain hhf1, stronger effect = lower value 0.993 | locus YBR021W, strain FUR4, stronger effect = lower value 1.05 | locus YBR023C, strain chs3, stronger effect = lower value 1.02 | locus YBR171W, strain sec66, stronger effect = lower value 1.01 | locus YBR229C, strain ROT2, stronger effect = lower value 0.957 | locus YBR231C, strain swc5, stronger effect = lower value 1.01 | locus YBR279W, strain paf1, stronger effect = lower value 1.01 | locus YCL011C, strain gbp2, stronger effect = lower value 1.01 | locus YCL016C, strain dcc1, stronger effect = lower value 1.01 | locus YCL029C, strain bik1, stronger effect = lower value 0.972 | locus YCL061C, strain MRC1, stronger effect = lower value 1.01 | locus YCL069W, strain vba3, stronger effect = lower value 1 | locus YCR088W, strain abp1, stronger effect = lower value 1.01 | locus YDL005C, strain med2, stronger effect = lower value 1.01 | locus YDL035C, strain GPR1, stronger effect = lower value 0.985 | locus YDL040C, strain nat1, stronger effect = lower value 1 | locus YDL074C, strain BRE1, stronger effect = lower value 1 | locus YDL101C, strain DUN1, stronger effect = lower value 0.979 | locus YDL185W, strain tfp1, stronger effect = lower value 0.978 | locus YDL192W, strain arf1, stronger effect = lower value 0.992 | locus YDR001C, strain nth1, stronger effect = lower value 0.994 | locus YDR069C, strain doa4, stronger effect = lower value 1.02 | locus YDR101C, strain arx1, stronger effect = lower value 1.03 | locus YDR137W, strain rgp1, stronger effect = lower value 1.03 | locus YDR159W, strain sac3, stronger effect = lower value 1 | locus YDR162C, strain NBP2, stronger effect = lower value 0.962 | locus YDR195W, strain ref2 0.972 | locus YDR297W, strain sur2, stronger effect = lower value 1.01 | locus YDR318W, strain mcm21, stronger effect = lower value 0.981 | locus YDR334W, strain swr1, stronger effect = lower value 1 | locus YDR335W, strain msn5, stronger effect = lower value 1.01 | locus YDR388W, stronger effect = lower value 0.963 | locus YDR392W, strain spt3, stronger effect = lower value 0.981 | locus YDR502C, strain sam2, stronger effect = lower value 1.01 | locus YEL003W, strain gim4, stronger effect = lower value 1.02 | locus YEL037C, strain rad23, stronger effect = lower value 1.01 | locus YEL061C, strain CIN8 (second series), stronger effect = lower value 1 | locus YEL061C, strain CIN8, stronger effect = lower value 0.988 | locus YER015W, strain faa2, stronger effect = lower value 1 | locus YER016W, strain bim1, stronger effect = lower value 0.997 | locus YER110C, stronger effect = lower value 0.98 | locus YER111C, strain swi4, stronger effect = lower value 0.988 | locus YER155C, strain BEM2 (second series), stronger effect = lower value 1.01 | locus YER155C, strain BEM2, stronger effect = lower value 0.991 | locus YER167W, strain BCK2, stronger effect = lower value 0.994 | locus YFR010W, strain ubp6, stronger effect = lower value 1.02 | locus YGL078C, strain dbp3, stronger effect = lower value 0.99 | locus YGL086W, strain mad1, stronger effect = lower value 1.04 | locus YGL167C, strain pmr1, stronger effect = lower value 1.01 | locus YGL173C, strain kem1, stronger effect = lower value 1.01 | locus YGL227W, strain vid30, stronger effect = lower value 1 | locus YGL240W, strain doc1, stronger effect = lower value 1.01 | locus YGL248W, strain PDE1, stronger effect = lower value 0.988 | locus YGL253W, strain hxk2, stronger effect = lower value 1.01 | locus YGR078C, strain PAC10, stronger effect = lower value 0.976 | locus YGR135W, strain pre9, stronger effect = lower value 0.966 | locus YGR252W, strain gcn5, stronger effect = lower value 0.947 | locus YHR013C, strain ard1, stronger effect = lower value 0.984 | locus YHR027C, strain rpn1, stronger effect = lower value 1.01 | locus YHR030C, strain SLT2, stronger effect = lower value 0.996 and 0.983 | locus YHR079C, strain IRE1 (second series), stronger effect = lower value 0.979 | locus YHR079C, strain IRE1, stronger effect = lower value 0.974 | locus YHR094C, strain hxt1, stronger effect = lower value 0.972 | locus YHR129C, strain ARP1, stronger effect = lower value 0.998 | locus YHR142W, strain chs7, stronger effect = lower value 1.03 | locus YHR200W, strain rpn10, stronger effect = lower value 0.975 | locus YIL066C, strain RNR3, stronger effect = lower value 0.992 | locus YIL073C, strain SPO22, stronger effect = lower value 1.02 | locus YIL125W, strain kgd1, stronger effect = lower value 1 | locus YIR030C, strain dcg1, stronger effect = lower value 0.994 | locus YJL092W, strain hpr5, stronger effect = lower value 1 | locus YJL095W, strain BCK1 (second series), stronger effect = lower value 1 | locus YJL095W, strain BCK1, stronger effect = lower value 0.977 and 0.984 | locus YJL115W, strain asf1, stronger effect = lower value 1 | locus YJL129C, strain trk1, stronger effect = lower value 1.01 | locus YJL134W, strain LCB3, stronger effect = lower value 0.989 | locus YJL154C, strain vps35, stronger effect = lower value 1 | locus YJL164C, strain tpk1, stronger effect = lower value 1.01 | locus YJL166W, strain qcr8, stronger effect = lower value 1.02 | locus YJL168C, strain set2, stronger effect = lower value 0.99 | locus YJL187C, strain SWE1 (second series), stronger effect = lower value 0.971 | locus YJL187C, strain SWE1, stronger effect = lower value 1.01 | locus YJR043C, strain POL32, stronger effect = lower value 1.01
